FMDV inh: antivirals against foot and mouth disease virus; FMDV antiviral cell-based qHTS; Potency, µM (top dose mostly 57.9 µM), without a hit: at the highest dose activity change, negative = inhibition, usual class: inhibitors; actives 1.2% (n = 410,000); calls by dose curve; tested in HEK293T cells; further: read-out not given here; potency means the concentration at half of the fitted maximal effect; nearly all actives have a fitted effect of over 45% in size
RE007 growth inh: less growth of the S. pombe RE007 Vpr strain | S. pombe RE007 Vpr strain, BacTiter-Glo ATP luminescence, 24 h | AID 651644 | actives 0.21% (n = 360,000) | Potency, µM (titrated, usually from 92.2 µM), for inactives: top-dose activity change, negative = less growth, actives largely listed as inhibitors; active means well fitted falling curve with a large enough effect; inconclusive means small, poorly fitted or top-dose-only effect; inactive means no such curve, though single readings can be large or run the other way; further: potency means the concentration at half of the fitted maximal effect; nearly all actives have a fitted effect of over 50% in size
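Fission yeast RE007 carrying one integrated HIV-1 vpr copy, seeded at OD 0.01 in PMG+AL medium with 23 nL pinned compound. Grown 24 h at 30 degrees; viability read by BacTiter-Glo luminescence after 5 min.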
HCMV inh: human cytomegalovirus inhibition. activity change, negative = inhibition, % at 57.5 µM. AID 1259415. HFF cells, HCMV-luciferase reporter, 72 h; stronger effect = lower value. actives 4.5% (n = 410,000); in the data active means activity change below about -60%; inconclusive means no clear call, values can overlap the other calls; inactive means above about -39%
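Screen run at 2 compound doses on HFFs infected with reporter HCMV, MOI 1 PFU/cell. Luciferase activity from cell lysates at 72 h post infection gave inhibition relative to buffer-only and Salinomycin wells.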
TbPYK inhibitor: T. brucei pyruvate kinase inhibition | Q57TT1 | TbPYK enzyme, Kinase-Glo Plus ATP luminescence, 45 min | Potency, µM (highest dose often 76.8 µM), for inactives: top-dose activity, negative = inhibition, usual class: inhibitors | actives 0.12% (n = 410,000); further: potency means the concentration at half of the fitted maximal effect; nearly all actives have a fitted effect of over 50% in size
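Enzyme and substrate buffer are dispensed first and compound is pin-transferred. ADP at 130 uM final then starts the reaction, which runs 45 min at room temperature. Detection reagent is added for 10 min before luminescence is imaged.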
Giardia FBPA inh: inhibitors of Giardia lamblia fructose-1,6-bisphosphate aldolase | Potency, µM (titrated, usually from 59.6 µM), inactives show top-dose activity, negative = inhibition, hits mostly inhibitors | purified Giardia FBPA | actives 0.71% (n = 290,000) | A8B2U2 | AID 2451; further: potency means the concentration at half of the fitted maximal effect; nearly all actives have a fitted effect of over 55% in size
Target sequence (A8B2U2 whole entry, looked up): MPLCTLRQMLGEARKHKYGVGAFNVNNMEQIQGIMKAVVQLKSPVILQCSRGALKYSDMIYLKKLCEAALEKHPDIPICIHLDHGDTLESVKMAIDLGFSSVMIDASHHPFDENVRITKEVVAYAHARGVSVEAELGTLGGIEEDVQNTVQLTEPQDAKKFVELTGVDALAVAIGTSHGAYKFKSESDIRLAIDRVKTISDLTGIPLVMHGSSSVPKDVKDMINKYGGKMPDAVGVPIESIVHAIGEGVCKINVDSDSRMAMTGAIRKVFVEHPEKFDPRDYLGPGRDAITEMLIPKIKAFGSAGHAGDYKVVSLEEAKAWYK
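Giardia FBPA (40 nM reagent) was preincubated 10 min at RT with compound (up to 57.5 uM final), then substrate plus GAPDH/TPI/NAD/arsenate coupling system with diaphorase/resazurin was added; resorufin fluorescence (525/598 nm) was read after 20 min.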
Sm TGR block: blocks Schistosoma mansoni thioredoxin glutathione reductase; purified TGR, DTNB reduction, TNB absorbance 405 nm; Potency, µM (titrated, usually from 114 µM), for the others: at the highest dose activity change, negative = inhibition, actives largely listed as inhibitors; actives 3% (n = 360,000); AID 485364; further: potency means the concentration at half of the fitted maximal effect; nearly all actives have a fitted effect of over 60% in size
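Kinetic colorimetric format: TGR-catalysed, NADPH-driven DTNB reduction monitored via TNB absorbance. Enzyme dispensed at 20 nM; compound exposure 15 min at room temperature before reaction start.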
Numbers without * were called inactive; ? = inconclusive; / = no result given; ! = a repeat was not active; [ ] = dose if it differs, or a comment. Shown are actives, neighbours in structure and some others; about 7.7% of the full set was active somewhere. Unless noted, the call rests on the fitted dose curve; in most records, active means well fitted curve in the direction sought with a large enough effect; inconclusive means small, poorly fitted or top-dose-only effect, or another doubt; inactive means no such curve, though single readings can be large; an effect the other way counts as inactive or inconclusive. On the % scale 0 is the no-effect control and ±100 the full control effect.

SMILES | FMDV inh | RE007 growth inh | HCMV inh | TbPYK inhibitor | Giardia FBPA inh | Sm TGR block
CCOc1ccc(C2OC34CCCCC3C(C#N)(C#N)C2(C#N)C(=N)O4)cc1OC (stereo unspecified) | 3% | -2% | / | -4% | ? | 50µM*
COc1cc(NC(=O)c2cc3nc(-c4ccccc4)cc(-c4ccccc4)n3n2)c(OC)cc1Cl | -16% | / | 15 | -2% | / | 1%
COc1cc(=O)n2c(c1C(=O)NC(C)c1ccco1)CCN(Cc1ccnc3ccccc13)CC2 (stereo unspecified) | 4% | / | / | / | / | /
COc1ccc(C2=CC3=C(Br)C(=O)C(C)(OC(=O)c4cccs4)C(=O)C3=CO2)cc1 (stereo unspecified) | -11% | ? | 23 | -5% | -4% | /
CCCC(=O)Nc1nnc([C@H]2C[C@H](O)[C@@H](CO)O2)s1 | -8% | 3%[18.4 µM] | -96* | -11% | / | /
COCCn1c(SCC(=O)Nc2ccc(F)c(Cl)c2)nc2c(oc3ccccc32)c1=O | -2% | / | -80* | -9% | / | 1%
O=C(NCc1ccco1)c1nn2c(C(F)(F)F)cc(-c3cccs3)nc2c1Br | -20% | 30% | -14 | -10% | -11% | 32µM*
COc1ccc(CNC(=O)c2ccc(CS(=O)(=O)c3ccccc3OC)o2)cc1 | -13% | / | -23 | 0% | / | 9%
COc1cccc(CN(C)C(=O)c2cccc(S(=O)(=O)N3CCN(c4ccccc4)CC3)c2)c1OC | 18µM* | -8% | -70* | 4% | / | /
COc1ccc(/C=C2/CCC(CN3CCOCC3)C2=O)cc1 (stereo unspecified) | 18µM* | 7.9µM* | -98* | ? | / | /
CCOc1ccc(C(C)=O)cc1N1C(=O)C2C(C1=O)C1C=CC2C12CC2 (stereo unspecified) | / | -12% | 40 | 0% | 0% | ?
Cc1ccc(NC(=O)N2CCN(Cc3nc4ccc(C)cc4o3)CC2)c(Cl)c1 | -30% | / | -9 | 2% | / | 1%
CCNc1sc(C(=O)c2cccs2)c(N)c1-c1nc2ccccc2s1 | 4% | -22% | -80* | -16% | -16% | -10%
CCOc1cc(C(c2c(C)[nH][nH]c2=O)c2c(C)[nH][nH]c2=O)cc([N+](=O)[O-])c1O | -22% | 6% | 5 | 3% | -22% | -28%
Cc1c(Cl)cn2c(=O)cc(CN3CCN(c4ccc(F)cc4)CC3)nc2c1Cl | / | / | / | / | -19% | 50µM*
COc1ccc(C(=O)C(C)[n+]2ccc(C)c3ccccc32)cc1[N+](=O)[O-] (stereo unspecified) | -20% | -22% | -86* | -3% | -8% | ?
Oc1ccc(C[C@H]2CNCCN2CCC23CC4CC(CC(C4)C2)C3)cc1 | -23% | 15% | -32 | -1% | / | -21%
CC(=O)c1ccc(NC(=O)Cn2nc(C(F)(F)F)c3c2CCC3)cc1 | 26% | / | 35 | -1% | / | 6%
Cc1ccc(/C=C/C(=O)NCc2ccc3c(c2)OCO3)o1 | 27% | 16% | -62* | ? | 3% | 13µM*
COc1ccc(Br)cc1C1C2C=CCCC2(C)C(=O)N1Cc1ccccc1 (stereo unspecified) | / | / | / | / | 0% | /
NC(=O)[C@@H]1CCCN1C(=O)c1cc(NC(=O)c2ccccc2)cc2ncn(C3CCCC3)c12 | 12% | / | / | / | / | /
COc1ccc2[nH]cc(CCNc3ncncc3-c3ccccc3Cl)c2c1 | 35µM* | / | / | / | -7% | /
Cn1nnnc1SCC1=C(C(=O)O)N2C(=O)C(NC(=O)Cn3nc(C(F)F)cc3C3CC3)C2SC1 (stereo unspecified) | -10% | 2% | -23 | -3% | ? | 3.5µM*
CCOC(=O)C1=C(CN2CCN(c3ccccc3F)CC2)NC(=O)NC1c1ccc(Cl)cc1 (stereo unspecified) | ? | / | -8 | -2% | / | -1%
CCCCOc1ccc(C(O)(CCC)CCN2CCOCC2)cc1 (stereo unspecified) | ? | -7% | -29 | -5% | -3% | 40µM*
SMILES | FMDV inh | RE007 growth inh | HCMV inh | TbPYK inhibitor | Giardia FBPA inh | Sm TGR block
O=C(C[n+]1ccncc1)c1ccccc1 | 66% | -9% | -4 | -20% | -18% | 35µM*
Cc1ccccc1CNC(=O)c1oc2c(c1C)-c1[nH]ncc1CC2 | 20% | / | 10 | -1% | / | -14%
FC(F)(F)c1nc(NCc2cccnc2)c2ccccc2n1 | -25% | -23% | -62* | -1% | 5% | -11%
O=C1CS(=O)(=O)C2(C(=O)N(Cc3cccc(F)c3)c3ccccc32)N1c1ccccc1 (stereo unspecified) | 0% | / | -13 | -1% | / | 1%
COc1ccc(-n2nc3c(N4CCCC(C(=O)NCc5ccccc5C)C4)nnc(C)c3c2C)cc1 (stereo unspecified) | -26% | / | -99* | 1% | / | -20%
CCCn1cnc2c(c1=O)c1nc3ccccc3nc1n2Cc1ccccc1OC | / | / | / | / | 3% | 0%
CCCCc1ccc(C(=O)O)nc1 | -20% | -3%[18.4 µM] | 25 | -9% | 16µM* | -14%
Cc1ccc2nc(CSc3nnc(NC(=O)c4ccc(C(C)(C)C)cc4)s3)cc(=O)n2c1 | 9% | / | -34 | -5% | / | 3%
COc1cccc(CN2CCC(C(=O)N3CCN(Cc4ccc5c(c4)OCO5)CC3)CC2)c1OC | -14% | ? | -18 | 5% | / | -14%
COc1ccc(CNC(=O)CCc2c(C)nc3cc(-c4ccc(OC)cc4OC)nn3c2C)cc1 | 2% | / | -7 | 4% | / | -4%
CCn1c(=O)c2cc(C(=O)NCc3ccc(F)cc3Cl)sc2c2ccccc21 | -27% | / | -2 | 1% | / | -4%
CC1C=CCCOC1c1ccccc1 (stereo unspecified) | / | / | / | / | 1%[12.9 µM] | /
COc1ccc(NC(=O)c2ccc(-n3cccn3)c([N+](=O)[O-])c2)cc1 | -26% | 10% | -13 | 3% | -16% | 40µM*
N#Cc1nc(-c2ccco2)oc1N1CCc2ccccc2C1 | 17% | 19% | -7 | -18% | -13% | 50µM*
C/C=C/OC(=O)NC(c1ccccc1)[C@]1(C(C)=O)CCCC1=O (stereo partly specified) | / | / | / | / | -11%[12.9 µM] | /
CCn1cc(C(=O)NCCCN2CCCC(C)C2)c(=O)c2cc(S(=O)(=O)N3CCc4ccccc4C3)ccc21 (stereo unspecified) | -16% | ? | -74* | 4% | 0% | -3%
COc1ccccc1S(=O)(=O)Cc1ccc(C(=O)NC(C)c2ccc3c(c2)OCCO3)o1 (stereo unspecified) | -18% | 11% | -2 | -4% | 4% | 40µM*
O=C(CSC1=NCCN1)Nc1cccc([N+](=O)[O-])c1 | 18µM* | -1% | 13 | -2% | -14% | 10%
COc1ccc(C2CCCN2C(=O)Nc2ccc(Cl)cc2)cc1OC (stereo unspecified) | -8% | -5% | -72* | -4% | -12% | 3%
O=C(NC1CCCCC1)C(=O)c1ccccc1F | / | / | 40 | / | / | /

Screening results deposited in PubChem BioAssay by National Center for Advancing Translational Sciences (NCATS).
